The list is not random: actives were taken first. Their share in the collection is about 4.6%.
UCHL1 inh: inhibitors of human UCHL1 deubiquitinase. 47,000 compounds, 0.2% hits. Ubiquitin carboxyl-terminal hydrolase isozyme L1 (Homo sapiens), P09936. purified UCHL1, Ub-rhodamine cleavage fluorescence. inhibition, % at 20 µM
USP10 block: inhibitors of human USP10 deubiquitinase. inhibition, % at 20 µM. 47,000 compounds, 1.1% hits. purified USP10, Ub-rhodamine fluorescence, 60 min
USP8 block: inhibitors of human USP8 deubiquitinase | inhibition, % at 20 µM | Ubiquitin carboxyl-terminal hydrolase 8 (Homo sapiens), P40818 | purified USP8, Ub-rhodamine cleavage fluorescence, 30 min | 47,000 compounds, 4.2% hits
Target sequence (P40818 whole entry, looked up): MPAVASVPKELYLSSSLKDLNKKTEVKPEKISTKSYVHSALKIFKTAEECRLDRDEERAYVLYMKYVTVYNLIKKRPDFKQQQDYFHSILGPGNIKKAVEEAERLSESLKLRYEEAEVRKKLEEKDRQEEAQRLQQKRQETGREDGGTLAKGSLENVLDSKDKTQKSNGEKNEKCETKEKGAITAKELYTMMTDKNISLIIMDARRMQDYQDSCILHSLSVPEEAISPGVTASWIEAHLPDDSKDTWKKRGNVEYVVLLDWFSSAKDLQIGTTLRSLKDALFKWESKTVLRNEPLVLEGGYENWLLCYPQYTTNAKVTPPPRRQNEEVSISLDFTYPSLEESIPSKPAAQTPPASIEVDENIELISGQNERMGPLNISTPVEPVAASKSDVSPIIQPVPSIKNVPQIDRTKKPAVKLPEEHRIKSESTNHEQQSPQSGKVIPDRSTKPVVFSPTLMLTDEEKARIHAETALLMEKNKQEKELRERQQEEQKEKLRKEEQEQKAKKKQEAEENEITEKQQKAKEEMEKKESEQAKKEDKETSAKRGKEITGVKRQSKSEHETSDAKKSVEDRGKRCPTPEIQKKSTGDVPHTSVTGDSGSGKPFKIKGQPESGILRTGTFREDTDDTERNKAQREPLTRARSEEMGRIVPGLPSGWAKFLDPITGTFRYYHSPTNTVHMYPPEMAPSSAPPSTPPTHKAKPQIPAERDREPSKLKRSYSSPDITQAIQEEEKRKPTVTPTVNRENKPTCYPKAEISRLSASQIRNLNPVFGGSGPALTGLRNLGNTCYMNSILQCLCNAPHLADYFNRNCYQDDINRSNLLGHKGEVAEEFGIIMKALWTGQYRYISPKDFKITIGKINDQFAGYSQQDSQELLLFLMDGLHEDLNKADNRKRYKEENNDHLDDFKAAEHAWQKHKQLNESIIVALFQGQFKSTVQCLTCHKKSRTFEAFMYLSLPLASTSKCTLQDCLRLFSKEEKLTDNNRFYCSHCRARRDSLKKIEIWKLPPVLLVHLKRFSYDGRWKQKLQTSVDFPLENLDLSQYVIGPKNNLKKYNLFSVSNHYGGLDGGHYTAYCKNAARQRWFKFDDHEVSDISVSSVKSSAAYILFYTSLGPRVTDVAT
USP7 block: inhibitors of human USP7 deubiquitinase | Ubiquitin carboxyl-terminal hydrolase 7 (Homo sapiens), Q93009 | 47,000 compounds, 0.3% hits | inhibition, % at 20 µM | purified USP7, Ub-rhodamine cleavage fluorescence
Hits are given with their value; i = inactive; nt = no result shown. Rule as the data show it: active = inhibition above about 30%; inactive = the rest.

SMILES	UCHL1 inh	USP10 block	USP8 block	USP7 block
O=c1c2ccccc2oc2nc(-c3cccs3)n(-c3ccccc3)c(=O)c12	49	i	98	80
CC(C)c1ccccc1OCC(=O)N1CCC(c2[nH]nc3nccnc23)CC1	i	i	i	i
Cc1nn(C)cc1NC(=O)Nc1ccc(F)cc1	i	i	i	i
COC(=O)c1ccc2c(=O)n(CCCCCC(=O)NCCc3ccc(S(N)(=O)=O)cc3)c(=O)[nH]c2c1	i	37	82	i
N#Cc1cccc(CN2CC[C@H](c3nnc(-c4cccnc4)o3)C2)c1	i	i	54	i
Cc1ccc(OCC(=O)N2CC[C@@H]3CN(C)S(=O)(=O)[C@@H]3CC2)cc1	i	i	i	i
O=C(c1ccco1)C1C2C(=O)N(c3ccc(Br)cc3)C(=O)C2C2c3ccccc3C=CN12 (configuration not stated)	i	i	46	i
COc1ccc(CC(=O)NCc2ccc(-c3ncncc3-c3cc(C)no3)cc2)cc1C	i	i	i	i
COc1ccc(CCNc2cc3n(c(=O)n2)CCc2cc(OC)c(OC)cc2-3)cc1OC	i	i	i	i
COc1cccc(NC(=O)Cn2c(C(F)(F)F)nc3ccccc32)c1	i	i	i	i
CCCc1cc(=O)n2[nH]c(-c3ccccc3)cc2n1	i	i	i	i
CC(NC(=O)c1ccccc1)c1nc2ccccc2n1CC(=O)Nc1ccc(C#N)cc1 (configuration not stated)	i	41	78	i
CC(C)c1nccn1-c1cccc(C2CCCNC2)n1 (configuration not stated)	i	i	i	i
COc1ccc(NC(=O)[C@H](C)NC(=O)c2cc3c(OC)cccc3[nH]2)cc1Cl	i	51.4	97.8	38.7
Fc1cccc(-n2cc(-c3noc(-c4ccc[nH]4)n3)nn2)c1	i	i	35	i
COc1ccccc1Nc1ncc(C(=O)NCc2ccc(F)cc2)c2ccccc12	i	i	71	i
O=C(/C=C1\NCCc2cc3c(cc21)OCCCO3)c1ccc(OC(F)(F)F)cc1	i	i	53	i
O=C(CSc1nc(-c2ccccc2)c2ccccc2n1)NCc1ccc2c(c1)OCO2	i	i	55	i
O=C(c1[nH]nc2c1COc1ccccc1-2)N1CCN(c2ncccn2)CC1	i	i	i	i
Cc1ccc(Cn2c(=O)c3ncccc3n(CC(=O)NCc3ccc(F)cc3)c2=O)cc1	i	34	81	i
Cc1ccc(C)n1-c1nc2ccc(C(=O)N3CCC(O)CC3)cc2s1	i	i	i	i
Cc1nc(-c2nccn2C)cc(C2CCCCN2C(=O)c2cccnc2)n1 (configuration not stated)	i	i	i	i
O=C(NCc1ccccc1)c1ccc2noc(-c3ccc(F)cc3)c2c1	i	i	i	i
COc1cccc(CN2C(=O)c3cc4ccccc4n3CC2(C)C(=O)NC2CCCC2)c1 (configuration not stated)	i	i	35	i
Cc1cc(-c2cncnc2-c2ccc(CNC(=O)CC3CCCCC3)cc2)on1	i	i	i	i
SMILES	UCHL1 inh	USP10 block	USP8 block	USP7 block
O=C(Nc1cccnc1)C1c2ccccc2C(=O)N(c2ccccc2)C12CCCCC2 (configuration not stated)	i	31	49	i
N#Cc1ccc(-c2ccc(OCC(=O)Nc3ccc4c(c3)CCC4)cc2)cc1	i	i	36	i
CCc1nnc(-c2cc(S(=O)(=O)N3CCC(C)CC3)c[nH]2)o1	i	i	i	i
O=C(CSc1nc(-c2ccccc2)c2ccccc2n1)NCc1ccc(C(=O)O)cc1	i	i	i	i
COc1ccc2cc3c(nc2c1)OC(=O)N(Cc1ccc(F)cc1)C3	i	i	i	i
Cc1c(C)n(-c2ccccc2)c2ncn(CC(=O)NCc3ccccc3F)c(=O)c12	i	i	34	i
COc1cccc(-c2cc3n(C)c(C)c(CCC(=O)NCc4ccco4)c(=O)n3n2)c1	i	i	53	i
COc1cccc(C(=O)Nc2ccc(SC(C(=O)Nc3ccccc3)c3ccccc3)cc2)c1 (configuration not stated)	i	i	i	i
O=C(Nc1cc(F)c2nc(N3CCOCC3)ccc2c1)c1ccc(Br)o1	i	i	86	i
Cc1ccc(-c2nc(NC(=O)COc3cc(C)cc(C)c3)no2)cc1	i	i	i	i
CS(=O)(=O)c1ccc2nc(N(Cc3cccnc3)C(=O)c3ccc4ccccc4c3)sc2c1	i	i	63	i
O=C(CSc1nnnn1-c1ccc(Cl)cc1)c1ccccc1Br	i	i	i	i
O=C(NCc1cccnc1)c1c2c(NCC3CC3)ncnc2n2ccccc12	i	i	68	i
CCn1cnc2cc(NCc3cccc(OC)c3O)ccc21	i	i	40	i
Cc1cc(NC(=O)CSc2ncc(-c3cccc([N+](=O)[O-])c3)n2-c2cccc(Cl)c2)no1	i	64	55	i
CCn1c(CNS(=O)(=O)c2ccc(Cl)cc2)nnc1SCc1ccc([N+](=O)[O-])cc1	i	i	i	i
CC12CCN(Cc3ccc(O)cc3)CCN1C(=O)N(Cc1ccccn1)C2=O (configuration not stated)	i	i	i	i
CN1C[C@@H]2C[C@H](NC(=O)Nc3cccc(C#N)c3)CN2Cc2ccccc21	i	i	i	i
COc1ccc(OCC(=O)Nc2ccc3c(c2)NC(=O)C(C)O3)cc1 (configuration not stated)	i	i	i	i
CCn1cc2c(n1)c(=O)n(Cc1ccccc1)c(=O)n2CC(=O)NCc1ccc(C)cc1	i	i	60	i
Cc1cccc(OCC(=O)Nc2ccc3c(c2)NC(=O)C(C)O3)c1 (configuration not stated)	i	i	35	i
Cc1ccc(NC(=O)CSc2ccccc2C(=O)Nc2ccc3c(c2)NC(=O)C(C)O3)cc1 (configuration not stated)	i	i	37	i
CCC(=O)Nc1nc2cc(NC(=O)Nc3cc(C)cc(C)c3)ccc2s1	i	32	60	i
COc1cc(OCC(=O)NC(C)C)cc2c1C(=O)O[C@@H](C)CCCC(=O)CCCCC2	i	i	i	i
Cc1ccc(-c2ncc(NC(=O)C3CCC3)cn2)cc1	i	i	33	i
Cc1ccc2[nH]cc(S(=O)(=O)c3cc(F)cc(F)c3)c(=O)c2c1	i	i	98.1	36.1
O=C1CC(c2nc3ccccc3n2CCOc2ccc(Cl)cc2)CN1c1ccccc1 (configuration not stated)	i	i	87	i
NS(=O)(=O)c1ccc(NC(=O)COC(=O)c2sc3cc(F)ccc3c2Cl)cc1	i	i	37	i
Cc1ccc(N2CCC(C)(C(=O)Nc3ccccc3)CC2)nn1	i	i	i	i
CNC(=O)c1cc2nc(N(C)C)n(-c3ccccc3)c2s1	i	i	77	i

Screening results deposited in PubChem BioAssay by Buhrlage Lab, Dana-Farber Cancer Institute and Novartis Institutes for BioMedical Research (Cambridge, Mass).
